The results in this text go back to the supplement of paper PMC3842684.

Test [1] concerns P. falciparum NF54-pfs16-GFP early (I-III) stage gametocytes. Nature of the test: relative % inhibition of viable gametocyte number; higher = more gametocytocidal. Conditions: stage: early (I-III) gametocyte, incubation 72 h. The procedure, abridged: (§1)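 Viable gametocytes were counted by confocal imaging as elongated GFP objects carrying MitoTracker Red signal above a cut-off, after 72 h of compound exposure (5 or 0.5 µM) at 37°C in 5% CO2 and 5% O2 and overnight staining. The NF54 pfs16-GFP gametocytes had been magnet-isolated at early (I/IIa, day 2) or late (day 8) stage and plated at 10% parasitaemia, 0.1% haematocrit in 384-well poly-D-lysine imaging plates. Relative inhibition was normalised to vehicle and positive-control wells within each plate.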

Test [2] concerns P. falciparum NF54-pfs16-GFP late (IV-V) stage gametocytes. Described as above. Conditions: stage: late (IV-V) gametocyte, incubation 72 h. The method, boiled down: as §1

Take `CCCCCC(=O)N1c2ccccc2N=C2CC(c3ccc(OC)c(OC)c3)CC(O)=C2C1c1ccc(C(F)(F)F)cc1` (stereo not given): the relative % inhibition in test [1] (0.5 µM) was 50.6%; in test [1] (5 µM), 76.3%; in test [2] (0.5 µM), 32.8%; in test [2] (5 µM) it was 60.6%.
For `CCOc1ccc(C2N(C)c3ccccc3N2C)cc1`, the relative % inhibition in test [1] (0.5 µM) was 5%; in test [1] (5 µM) it was 15.9%; in test [2] (0.5 µM), -6.22%; in test [2] (5 µM) it was -12.5%.
As to `O=C(Nc1ccc(Cl)c(Cl)c1)Nc1ccc(Cl)c(Cl)c1`, the relative % inhibition is 4.74% in test [1] (0.5 µM), 96% in test [1] (5 µM), 17.5% in test [2] (0.5 µM) and 48.8% in test [2] (5 µM).
In the case of `COc1ccc(C(=O)C(CCC(CNC(C)(C)C)C(=O)c2ccc(OC)cc2)CNC(C)(C)C)cc1` (stereo not given), the relative % inhibition amounted to 62.7% in test [1] (0.5 µM), 94% in test [1] (5 µM), 10.9% in test [2] (0.5 µM) and 104% in test [2] (5 µM).
Taken in the same sequence, the figures for `O=C(NC(c1ccccc1)c1ccc2cccnc2c1O)c1ccccc1` (stereo not given) were 31.4%, 95.3%, 35.8% and 86.9%.
Consider `COc1ccc(-c2nc3cc(Cc4ccc5[nH]c(-c6ccc(OC)cc6)nc5c4)ccc3[nH]2)cc1`, for which the relative % inhibition stood at 48.1% in test [1] (0.5 µM), 100% in test [1] (5 µM), 17.1% in test [2] (0.5 µM) and 103% in test [2] (5 µM).
`CN(C)c1ccc(-c2nc3cc(N)ccc3[nH]2)cc1`: the relative % inhibition in test [1] (0.5 µM) is -6.62%; in test [1] (5 µM) it was 18.8%; in test [2] (0.5 µM), -13.1%; in test [2] (5 µM), -10.8%.
Taken in the same sequence, the figures for `CCOC(=O)C1=CN(C)C=C(C(=O)OCC)C1c1cc(Br)c(OCC)c(OC)c1` were 38.1%, 89.7%, 16.5% and 37.9%.
As for `CCOc1ccc(CCNC(=O)c2cccs2)cc1OCC`, the relative % inhibition in test [1] (0.5 µM) is -1.74%; in test [1] (5 µM) it was 30.1%; in test [2] (0.5 µM), -6.65%; in test [2] (5 µM), 16.1%.
Taken in the same sequence, the figures for `COc1ccc(C(=O)Nc2nonc2-c2ccc(OC)c(OC)c2)cc1Cl` were 33.4%, 31.6%, 13.1% and 59.1%.
As for `CCOC(=O)c1cn(CC)c2cc(N3CCCCC3)c(F)cc2c1=O`, the relative % inhibition was 22% in test [1] (0.5 µM), 17% in test [1] (5 µM), 91.5% in test [2] (0.5 µM) and 93.5% in test [2] (5 µM).
As to `CCN(CC)c1cc(C)c2cc(NC(=O)c3cccc(OC)c3)ccc2n1`, the relative % inhibition in test [1] (0.5 µM) is 15.1%; in test [1] (5 µM), 16.1%; in test [2] (0.5 µM), -0.167%; in test [2] (5 µM), 86.7%.
The corresponding values for `COc1cccc(Nc2nc(N)c3ccccc3n2)c1` are -16.5%, -5.49%, 7.14% and 1.59%.
The corresponding values for `CCCC(c1nnnn1C1CCCCC1)N1CCN(C(=O)c2ccco2)CC1` (stereo not given) are 0.873%, -28.3%, -2.74% and 2.82%.
Taken in the same sequence, the figures for `c1ccc(Cn2c(N=Nc3c(Nc4ccccc4)ccc4ccccc34)nc3ccccc32)cc1` were 62.1%, 106%, 102% and 100%.
Turning to `Cc1cccc(-n2ncc3c(=O)[nH]c(-n4nc(C)cc4NC(=O)c4cc5ccccc5o4)nc32)c1`, the relative % inhibition is -5.22% in test [1] (0.5 µM), 49% in test [1] (5 µM), 100% in test [2] (0.5 µM) and 102% in test [2] (5 µM).
For the compound `CCn1c(SCC(=O)Nc2cc(C(F)(F)F)ccc2Cl)nc2ccccc2c1=O`, the relative % inhibition in test [1] (0.5 µM) was 27.2%; in test [1] (5 µM), 5.95%; in test [2] (0.5 µM), 5.8%; in test [2] (5 µM), -6.79%.
As to `O=c1nc(C=Cc2ccc(Cl)cc2)oc2ccccc12`, the relative % inhibition in test [1] (0.5 µM) is 10.5%; in test [1] (5 µM) it was -14.5%; in test [2] (0.5 µM), 7.96%; in test [2] (5 µM) it was 19.3%.
`CCOC(=O)c1cnc2ccc(CC)cc2c1O`: the relative % inhibition in test [1] (0.5 µM) was -8.43%; in test [1] (5 µM), 42.6%; in test [2] (0.5 µM), 73.6%; in test [2] (5 µM), 79.8%.
On to `N=c1n(CCN2CCCCC2)c2ccccc2n1CC(O)c1cccc(Br)c1` (stereo not given), for which the relative % inhibition is 6.75% in test [1] (0.5 µM), 94.5% in test [1] (5 µM), 25.5% in test [2] (0.5 µM) and 55.6% in test [2] (5 µM).
Regarding `Cc1cc(=O)oc2c1ccc1oc(C(=O)c3ccccc3)c(C)c12`, the relative % inhibition in test [1] (0.5 µM) is 8.22%; in test [1] (5 µM) it was 5.4%; in test [2] (0.5 µM) it was 17.2%; in test [2] (5 µM) it was -4.53%.
For the compound `Cc1ccc(-c2nc3ccccc3o2)cc1NCc1cc(Cc2ccccc2)ccc1O`, the relative % inhibition in test [1] (0.5 µM) is 9.8%; in test [1] (5 µM) it was 95.1%; in test [2] (0.5 µM), 13.4%; in test [2] (5 µM), 48.6%.
As for `COc1cc(SC)ccc1C(=O)N1CCCC(C)C1` (stereo not given), the relative % inhibition in test [1] (0.5 µM) is -24.7%; in test [1] (5 µM) it was -6.96%; in test [2] (0.5 µM), 5.64%; in test [2] (5 µM) it was 6.01%.
Regarding `CCC(=O)Nc1nnc(Cc2ccc(OC)c(OC)c2)s1`, the relative % inhibition in test [1] (0.5 µM) worked out at 16.8%; in test [1] (5 µM), 4.14%; in test [2] (0.5 µM) it was 0.759%; in test [2] (5 µM), 6.51%.
In the case of `O=C(NC1CCN(Cc2ccccc2)CC1)c1cc(-c2cccnc2)nc2ccc(Cl)cc12`, the relative % inhibition in test [1] (0.5 µM) was 3.2%; in test [1] (5 µM), 46.2%; in test [2] (0.5 µM), -30.4%; in test [2] (5 µM) it was -0.963%.
